The values that follow come from PubChem BioAssay AID1347423 (Functional Genomics Laboratory (NCATS/FGL), 2020).

Among all 52,000 sequences or so, about 210 (0.4%) were called active. The full list was thinned out, with actives kept by preference. Unmarked numbers belong to inactive results.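 The calls were made as follows: active = gene whose silencing raises cell survival under the drug, median off-target-corrected z-score across its silencing RNAs 2 or more; inactive = the rest.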

This experiment is described as follows: Resistance to Poly (ADP-Ribose) Polymerase inhibitor: Gene Identification via Genome-wide siRNA Screen. The settings on record: mouse BRCA2 R2336H ES cells, olaparib, CellTiter-Glo viability; active compounds read high. An excerpt: The role of Poly (ADP-Ribose) Polymerase (PARP) proteins in DNA repair has been elegantly utilized for the synthetic lethality-based treatment of BRCA-deficient tumors by PARP inhibitors. PARP inhibitors are now being used for treatment of BRCA-deficient breast and ovarian cancers. […] While several mechanisms of drug resistance have been identified, majority of these tumors develop drug resistance due to unknown causes. To identified novel regulators of chemo-resistance in BRCA2-mutated cells, we performed a genome wide siRNA library screen. We have found ES cells expressing a hypomorphic allele of BRCA2 to be hypersensitive to PAPP inhibitors (such as olaparib). We used ES cells expressing a mutant allele of BRCA2 that has a single amino acid substitution at position 2336 (arginine to histidine, R2336H). The screen was conducted using an Ambion (Thermo) Silencer Mouse Genome siRNA collection. The library targets 17,575 mouse genes with 3 siRNAs per gene. TET2 (E130014J05Rik) was identified as a top candidate.
Transfections were performed in 384 well plates (Corning 3707). Plates were coated with 0.1% gelatin in H2O overnight at ambient temperature. Gelatin solution was aspirated (BioTek EL406) and siRNAs were printed using a Bravo VPrep liquid handler integrated within a BioCel automation platform (Agilent). Cell viability was measured using CellTiter Glo (Promega). For transfections, […] of serum free media containing Lipofectamine RNAiMax […] was added to wells containing siRNA (0.8pmol). Lipid and siRNA were allowed to complex for 45 min at ambient temperature before addition of 1000 cells in DMEM, 30% FBS to yield final transfection mixtures containing 20 nM siRNA in DMEM, 15% FBS. PARPi (olaparib, AZD2281) was added 48 h post-transfection (500 nM) and viability (CellTiter Glo, Promega) was assayed 72 h later on a PerkinElmer Envision 2104 Multilabel plate reader. Ambion Silencer Select Negative Control #2 was incorporated on all screening plates (16 wells) and the median negative control value on each plate was used for normalization. An siRNA targeting Trp53 was used as a positive control. This control yielded a median protective effect of ~1.9 fold versus negative control throughout the screen. The median absolute deviation (MAD) based z-score was calculated for each siRNA. Genes were then ranked by taking the median value for all siRNAs tested against a given gene. Scores were also adjusted for seed-based off-target effects to help deprioritize likely false positives.
A general note: Cellular ATP, detected with luciferase, serves as a proxy for viable cell number.
Regarding GGGUUAUACCAAGUCCAUUTT against Mapk1, the z-score is 3.33 (active).

On to GGCUGUGAGAUAGAUCUAATT against E130112L23Rik, for which the z-score was -0.595.

With GGUGUCUGUCAUGACCAUGTT against Tie1, the z-score was 2.02.

On to GGUCCCAUUCAGUGUGUGUTT against Cdk10, for which the z-score was -0.19.

In the case of “GGUGUGGGUGGGAAAAGAATT against 2610027C15Rik”, the z-score was -1.77.

As for GGACUUGGAAGUAAUUUUCTT against C230071H18Rik, the z-score was 2.75.

Regarding GCAACAGGUUAGCGAAACCTT against Bid3, the z-score is 0.43 (active).

In the case of GGUGGCACUCUUUCAGAUCTT against 6030446I19Rik, the z-score is 0.179.

Turning to GGAACAUGAAGCCUUUUACTT against Asb16, the z-score was 3.12 (active).

As to GGCCAAAGAGGAGGAAAACTT against D5Bwg0834e, the z-score is -0.569.

Turning to “GGACAAACAUUGGAUUGAUTT against 0610009C03Rik”, the z-score was 0.453.

As for GGGUUUCUGUUAAUCCACATT against Hist1h3g, the z-score is -1.25.

For GGUCGACUUAAGAUAAUAATT against Itgb6, the z-score is 1.94 (active).

Regarding GGCUUAUUUUUCUUCAGUUTT against Ext1, the z-score is -0.0515.

Turning to GUUGGUAAAGGUCCUUGCCTT against D17Wsu155e, the z-score was -1.02.

With “CCAUGAUCAAGAUUGUGCUTT against Slc29a1”, the z-score is -0.707.

With CGAAGUUCAUUCCUGUCUATT against Myf6, the z-score was -0.688.

CGGCCUGUUAUAAACCUGCTT against 4933409K07Rik: the z-score was -0.131.

For GCACCAUGUCAGGAAGUGUTT against B230315M08Rik, the z-score is 3.45 (active).

As to CGUGGGAUUUAAUGAUCAATT against Nid2, the z-score was 0.787.

As for GGUGAAAACCCUAACAGUCTT against A130007F10Rik, the z-score is 0.653.

For the sequence GGAUAGCUGCCAACACUACTT against BC048937, the z-score was -0.0419.

With CCUCAGAUUUCAACCAUAGTT against 2700087I09Rik, the z-score was 1.64.

For GGAAAGUUGUAUUUGAUGUTT against Nudt7, the z-score was 0.299.

GGGAUACCAUGGGAAUAGUTT against Vps52: the z-score is 0.468.

As for “GGAUGGUCAUAAGGAUCAATT against Gpr128”, the z-score is 2.66 (active).

As to UUGUCCUGGUCUCCUAUGCTT against Olfr141, the z-score is -1.98.

Take GGACAAGUUUCAGUGACCCTT against Zdhhc9: the z-score is -0.268.

As to GGAUAAACUUCCAUCUUUCTT against Car14, the z-score is 1.27.
